The compounds below were run on Mel-DCC-11-R (assay: cell viability relative to DMSO control (fraction of DMSO control); higher = less cytotoxic, active = 0.8 or less). Details: 1 µM; 120 h; vemurafenib co-treatment 0 µM.
Procedure: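 Same 315-drug TargetMol library at 1 µM in duplicate, 120 h, ATPlite luminescence normalised to DMSO controls, on the vemurafenib-resistant subline Mel-DCC-11-R cultured alone or with 8 µM vemurafenib co-treatment (Mel-DCC-11-R + V).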

Question: How did the cell viability turn out when `N[C@@H](Cc1ccc(N(CCCl)CCCl)cc1)C(=O)O` [Melphalan] was run?
Answer: The cell viability was 1.17 (inactive).

Question: `O=P1(NCCCl)OCCCN1CCCl` (stereo not given) [Ifosfamide] was tested. Which cell viability did it give?
Answer: The cell viability was 0.968 (inactive).

Question: With `Cn1cc(C2=C(c3cn(C4CCN(Cc5ccccn5)CC4)c4ccccc34)C(=O)NC2=O)c2ccccc21` [Enzastaurin] as the compound, how does the cell viability read?
Answer: Its cell viability is 1.06 (inactive).

Question: For `C/C=C(\C)C(=O)N[C@@H](c1ccccc1)[C@@H](O)C(=O)O[C@H]1C[C@@]2(O)[C@@H](OC(=O)c3ccccc3)[C@@H]3[C@]4(OC(C)=O)CO[C@@H]4C[C@H](O)[C@@]3(C)C(=O)[C@H](OC(C)=O)C(=C1C)C2(C)C` [Cephalomannine], which cell viability is on record?
Answer: Its cell viability is 0.99 (inactive).

Question: How did the cell viability turn out when `NCCC(O)(P(=O)([O-])O)P(=O)([O-])O.[Na+].[Na+]` [Pamidronate disodium salt] was run?
Answer: The cell viability was 1.02 (inactive).

Question: `O.O=P1(N(CCCl)CCCl)NCCCO1` (stereo not given) [Cyclophosphamide monohydrate] was tested. Which cell viability did it give?
Answer: Its cell viability is 0.857 (inactive).

Question: For `Cc1ncc(CNC(=O)N(CCCl)N=O)c(N)n1.Cl` [Nimustine Hydrochloride], which cell viability is on record?
Answer: The cell viability was 1.1 (inactive).

Question: How did the cell viability turn out when `C[C@]12CCC(=O)C(O)=C1CC[C@@H]1[C@@H]2CC[C@]2(C)C(=O)CC[C@@H]12` [Formestane] was run?
Answer: The cell viability was 0.922 (inactive).

Question: How did the cell viability turn out when `CC(O)(CS(=O)(=O)c1ccc(F)cc1)C(=O)Nc1ccc(C#N)c(C(F)(F)F)c1` (stereo not given) [Bicalutamide] was run?
Answer: Its cell viability is 1.02 (inactive).

Question: For `COc1cc([C@@H]2c3cc4c(cc3[C@H](O)[C@H]3COC(=O)[C@H]23)OCO4)cc(OC)c1OC` [Podophyllotoxin], which cell viability is on record?
Answer: The cell viability was 0.575 (active).

Question: With `CCCCCN(C)CCC(O)(P(=O)([O-])O)P(=O)(O)O.[Na+]` [Ibandronate sodium] as the compound, how does the cell viability read?
Answer: The cell viability was 0.82 (inactive).

Question: How did the cell viability turn out when `CCC1(c2ccc(N)cc2)CCC(=O)NC1=O` (stereo not given) [Aminoglutethimide] was run?
Answer: The cell viability was 1.08 (inactive).

Question: With `Cl.N[C@@H]1C[C@H]1c1ccccc1` [Tranylcypromine (2-PCPA) hydrochloride] as the compound, how does the cell viability read?
Answer: The cell viability was 0.9 (inactive).

Question: With `C=C1C[C@@H]2[C@H](CC[C@]3(C)C(=O)CC[C@@H]23)[C@@]2(C)C=CC(=O)C=C12` [Exemestane] as the compound, how does the cell viability read?
Answer: Its cell viability is 1.09 (inactive).

Question: With `C[C@]12CC[C@@H]3c4ccc(OC(=O)N(CCCl)CCCl)cc4CC[C@H]3[C@@H]1CC[C@@H]2OP(=O)([O-])[O-].[Na+].[Na+]` [Estramustine phosphate sodium] as the compound, how does the cell viability read?
Answer: The cell viability was 1.01 (inactive).

Question: With `NCCCNCCSP(=O)(O)O` [Amifostine] as the compound, how does the cell viability read?
Answer: The cell viability was 0.934 (inactive).

Question: `COC(=O)Nc1nc2ccccc2[nH]1` [Carbendazim] was tested. Which cell viability did it give?
Answer: Its cell viability is 0.917 (inactive).

Question: For `CNC(=O)Oc1ccccc1OC(C)C` [Propoxur], which cell viability is on record?
Answer: The cell viability was 0.827 (inactive).

Question: Which cell viability does the source give for `CCC1=C[C@H]2CN3CCc4c([nH]c5ccccc45)[C@](C(=O)OC)(C2)[C@H]13` [Catharanthine] here?
Answer: The cell viability was 0.906 (inactive).

Question: How did the cell viability turn out when `O=[As]O[As]=O` (stereo not given) [Arsenic oxide (3)] was run?
Answer: Its cell viability is 0.971 (inactive).

Same assay, conditions: 1 µM; 120 h; vemurafenib co-treatment 8 µM

Question: `N[C@@H](Cc1ccc(N(CCCl)CCCl)cc1)C(=O)O` [Melphalan] was tested. Which cell viability did it give?
Answer: The cell viability was 1.11 (inactive).

Question: With `O=P1(NCCCl)OCCCN1CCCl` (stereo not given) [Ifosfamide] as the compound, how does the cell viability read?
Answer: Its cell viability is 1 (inactive).

Question: With `Cn1cc(C2=C(c3cn(C4CCN(Cc5ccccn5)CC4)c4ccccc34)C(=O)NC2=O)c2ccccc21` [Enzastaurin] as the compound, how does the cell viability read?
Answer: The cell viability was 1.24 (inactive).

Question: Which cell viability does the source give for `C/C=C(\C)C(=O)N[C@@H](c1ccccc1)[C@@H](O)C(=O)O[C@H]1C[C@@]2(O)[C@@H](OC(=O)c3ccccc3)[C@@H]3[C@]4(OC(C)=O)CO[C@@H]4C[C@H](O)[C@@]3(C)C(=O)[C@H](OC(C)=O)C(=C1C)C2(C)C` [Cephalomannine] here?
Answer: Its cell viability is 0.638 (active).

Question: How did the cell viability turn out when `NCCC(O)(P(=O)([O-])O)P(=O)([O-])O.[Na+].[Na+]` [Pamidronate disodium salt] was run?
Answer: The cell viability was 0.981 (inactive).

Question: Which cell viability does the source give for `O.O=P1(N(CCCl)CCCl)NCCCO1` (stereo not given) [Cyclophosphamide monohydrate] here?
Answer: The cell viability was 1.03 (inactive).

Question: `Cc1ncc(CNC(=O)N(CCCl)N=O)c(N)n1.Cl` [Nimustine Hydrochloride] was tested. Which cell viability did it give?
Answer: The cell viability was 0.991 (inactive).

Question: `C[C@]12CCC(=O)C(O)=C1CC[C@@H]1[C@@H]2CC[C@]2(C)C(=O)CC[C@@H]12` [Formestane] was tested. Which cell viability did it give?
Answer: Its cell viability is 1.02 (inactive).

Question: Which cell viability does the source give for `CC(O)(CS(=O)(=O)c1ccc(F)cc1)C(=O)Nc1ccc(C#N)c(C(F)(F)F)c1` (stereo not given) [Bicalutamide] here?
Answer: Its cell viability is 1.12 (inactive).

Question: Which cell viability does the source give for `COc1cc([C@@H]2c3cc4c(cc3[C@H](O)[C@H]3COC(=O)[C@H]23)OCO4)cc(OC)c1OC` [Podophyllotoxin] here?
Answer: The cell viability was 0.407 (active).

Question: Which cell viability does the source give for `CCCCCN(C)CCC(O)(P(=O)([O-])O)P(=O)(O)O.[Na+]` [Ibandronate sodium] here?
Answer: The cell viability was 0.935 (inactive).

Question: `CCC1(c2ccc(N)cc2)CCC(=O)NC1=O` (stereo not given) [Aminoglutethimide] was tested. Which cell viability did it give?
Answer: Its cell viability is 1.04 (inactive).

Question: How did the cell viability turn out when `Cl.N[C@@H]1C[C@H]1c1ccccc1` [Tranylcypromine (2-PCPA) hydrochloride] was run?
Answer: Its cell viability is 0.694 (active).

Question: For `C=C1C[C@@H]2[C@H](CC[C@]3(C)C(=O)CC[C@@H]23)[C@@]2(C)C=CC(=O)C=C12` [Exemestane], which cell viability is on record?
Answer: The cell viability was 1.13 (inactive).

Question: How did the cell viability turn out when `C[C@]12CC[C@@H]3c4ccc(OC(=O)N(CCCl)CCCl)cc4CC[C@H]3[C@@H]1CC[C@@H]2OP(=O)([O-])[O-].[Na+].[Na+]` [Estramustine phosphate sodium] was run?
Answer: The cell viability was 1.11 (inactive).

Question: How did the cell viability turn out when `NCCCNCCSP(=O)(O)O` [Amifostine] was run?
Answer: The cell viability was 1.21 (inactive).

Question: With `COC(=O)Nc1nc2ccccc2[nH]1` [Carbendazim] as the compound, how does the cell viability read?
Answer: The cell viability was 1.05 (inactive).

Question: How did the cell viability turn out when `CNC(=O)Oc1ccccc1OC(C)C` [Propoxur] was run?
Answer: The cell viability was 0.985 (inactive).

Question: Which cell viability does the source give for `CCC1=C[C@H]2CN3CCc4c([nH]c5ccccc45)[C@](C(=O)OC)(C2)[C@H]13` [Catharanthine] here?
Answer: The cell viability was 0.983 (inactive).

Question: For `O=[As]O[As]=O` (stereo not given) [Arsenic oxide (3)], which cell viability is on record?
Answer: The cell viability was 0.951 (inactive).

— the supplement of paper PMC12808144
